An excerpt weighted towards active compounds, which were near 2.4% of everything screened.
Pol iota inh – inhibitors of human DNA polymerase iota; Q9UNA4; Pol iota fluorescent replication assay, 10 min; Potency, µM (titrated, usually from 115 µM), inactives show at the top dose activity, negative = inhibition, actives largely listed as inhibitors; hit rate 1% among 390,000; further: potency means the concentration at half of the fitted maximal effect
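Pol iota at 10 nM preincubated 15 min with compounds at room temperature; reaction started with fluorescent substrate, 50 nM final. Fluorescence read kinetically at 0 and 10 min; buffer-only wells as negative control.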
Pol kappa inh-1 – DNA polymerase kappa (human) inhibition; purified Pol kappa, fluorescent DNA synthesis assay, 10 min; Q9UBT6; hit rate 0.53% among 400,000; Potency, µM (top dose mostly 107 µM), for the others: at the top dose activity, negative = inhibition, most hits filed as inhibitors; AID 588579; further: potency means the concentration at half of the fitted maximal effect; on the % scale 0 is the no-effect control and ±100 the full control effect
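Kinetic fluorescence screen: compound preincubated 15 min RT with 10 nM enzyme; 50 nM substrate (final) initiates; reads at 0/10 min.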
TDP1 inh – TDP1 (human) enzyme inhibition; recombinant TDP1, AlphaScreen DNA substrate cleavage; Q9NUW8; hit rate 0.28% among 350,000; Potency, µM (doses to about 130 µM), without a hit: top-dose activity change, negative = inhibition, usual class: inhibitors; further: potency means the concentration at half of the fitted maximal effect; on the % scale 0 is the no-effect control and ±100 the full control effect; nearly all actives have a fitted effect of over 40% in size
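Signal: AlphaScreen proximity between streptavidin donor and anti-FITC acceptor beads on intact substrate. Reaction: Tdp1 1 nM, substrate 15 nM final, 5 min RT after 15 min compound preincubation.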
Pol eta inh-1 – inhibitors of human DNA polymerase eta | recombinant Pol eta, fluorescent DNA replication assay | Q9Y253 | hit rate 1.2% among 390,000 | Potency, µM (top dose mostly 114 µM), without a hit: at the highest dose activity change, negative = inhibition, most hits filed as inhibitors; further: potency means the concentration at half of the fitted maximal effect; on the % scale 0 is the no-effect control and ±100 the full control effect
Target sequence (Q9Y253 whole entry, looked up): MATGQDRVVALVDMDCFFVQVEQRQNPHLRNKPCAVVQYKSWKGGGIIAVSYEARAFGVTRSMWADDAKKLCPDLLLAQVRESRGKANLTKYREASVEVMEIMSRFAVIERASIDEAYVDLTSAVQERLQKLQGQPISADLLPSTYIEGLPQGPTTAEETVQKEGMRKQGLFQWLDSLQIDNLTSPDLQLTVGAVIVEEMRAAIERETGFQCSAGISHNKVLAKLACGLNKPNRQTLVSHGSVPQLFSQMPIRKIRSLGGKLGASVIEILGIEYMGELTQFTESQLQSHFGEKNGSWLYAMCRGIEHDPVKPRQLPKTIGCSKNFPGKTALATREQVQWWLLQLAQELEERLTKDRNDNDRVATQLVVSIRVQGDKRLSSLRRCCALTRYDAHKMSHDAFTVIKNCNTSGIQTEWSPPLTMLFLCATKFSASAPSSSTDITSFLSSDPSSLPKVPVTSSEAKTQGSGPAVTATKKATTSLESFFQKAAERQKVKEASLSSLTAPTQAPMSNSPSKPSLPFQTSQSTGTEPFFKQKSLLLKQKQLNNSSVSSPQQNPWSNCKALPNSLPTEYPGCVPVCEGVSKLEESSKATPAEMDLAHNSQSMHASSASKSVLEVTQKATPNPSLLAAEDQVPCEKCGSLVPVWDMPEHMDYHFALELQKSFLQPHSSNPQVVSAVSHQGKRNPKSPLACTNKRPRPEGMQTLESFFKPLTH
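Fluorescent replication assay: 50 nM final substrate added after a 15 min room-temperature compound preincubation with 10 nM enzyme. Signal taken at 0 min and again at 10 min.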
Pol beta inh – blocks human DNA polymerase beta activity; P06746; Pol beta primer extension/strand displacement, fluorescence kinetic; Potency, µM (series often up to 114 µM), without a hit: at the top dose activity change, negative = inhibition, hits mostly inhibitors; hit rate 1.3% among 340,000; AID 485314; further: potency means the concentration at half of the fitted maximal effect; on the % scale 0 is the no-effect control and ±100 the full control effect
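10 nM enzyme + cpd, 15 min RT; start with substrate 50 nM final; read 0 min and after 10 min RT. Corrected, normalized data; 4-parameter Hill curve fit.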
PGK validate – TbPGK inhibition, hit validation | shares compounds with Pol kappa inh-1 | TbPGK coupled GAPDH assay, Kinase-Glo luminescence | Potency, µM (doses to about 57.5 µM), for inactives: at the top dose activity change, negative = inhibition, usual class: inhibitors | hit rate 79% among 500 | AID 686980; further: potency means the concentration at half of the fitted maximal effect; on the % scale 0 is the no-effect control and ±100 the full control effect; nearly all actives have a fitted effect of over 65% in size
POLI cherry-pick – Human Pol iota inhibitor confirmatory assay; shares compounds with Pol kappa inh-1; Pol iota primer extension, TAMRA/BHQ fluorescence; Potency, µM, actives largely listed as inhibitors; hit rate 77% among 1,500; further: potency means the concentration at half of the fitted maximal effect
GALK confirm – galactokinase (human) inhibition, confirmation; hit rate 70% among 150; AID 2015; shares compounds with Pol eta inh-1; Potency, µM (top dose mostly 115 µM), without a hit: top-dose activity, negative = inhibition, most hits filed as inhibitors; purified GALK, Kinase-Glo ATP depletion luminescence
Redox cycling – counter-screen for GALK inhibitors: redox cycling H2O2 generation | hit rate 40% among 150 | Phenol red-HRP H2O2 redox cycling, absorbance 600 nm | AID 2035 | shares compounds with Pol eta inh-1 | Potency, µM (titrated, usually from 115 µM), without a hit: top-dose activity change, negative = H2O2 signal, most hits filed as inhibitors
HEK293 viability – reduces HEK-293 cell viability in GALK counter-screen. shares compounds with Pol eta inh-1. HEK-293 viability, ATP luminescence (CellTiter-Glo), 24/48 h. Potency, µM (titrated, usually from 46.1 µM), for the others: top-dose activity change, negative = cytotoxicity, hits mostly inhibitors. hit rate 10% among 170; further: potency means the concentration at half of the fitted maximal effect; on the % scale 0 is the no-effect control and ±100 the full control effect
Pol kappa inh-2 – confirmation of human DNA polymerase kappa inhibitors | shares compounds with Pol eta inh-1 | purified Pol-kappa, fluorescent strand-displacement substrate | Potency, µM, usual class: inhibitors | hit rate 76% among 920 | AID 720501; further: potency means the concentration at half of the fitted maximal effect
Pol eta inh-2 – Pol eta (human) inhibition, cherry-pick confirmation. shares compounds with Pol eta inh-1. Pol eta primer extension, TAMRA/BHQ fluorescence, 10 min. Potency, µM, usual class: inhibitors. hit rate 64% among 2,600; further: potency means the concentration at half of the fitted maximal effect
The depositor's hits bear a star; ? = inconclusive; / = no result given; ! = repeats disagree; [ ] = remark or other dose. The call rests on the fitted dose curve; in most records, active means well fitted curve in the direction sought with a large enough effect; inconclusive means small, poorly fitted or top-dose-only effect, or another doubt; inactive means no such curve, though single readings can be large; an effect the other way counts as inactive or inconclusive.

SMILES | Pol iota inh | Pol kappa inh-1 | TDP1 inh | Pol eta inh-1 | Pol beta inh | POLI cherry-pick | Pol eta inh-2 | others
O=C(N/N=C/c1cccc(F)c1)c1cc(-c2ccco2)nc2ccccc12 | ? | 17.8µM* | / | 2.24µM* | -101.8% | 8.44* | 13.5* | PGK validate=5.8µM*
Nc1ccc2c(c1)C(=O)C(=O)c1ccccc1-2 | 1µM* | -8.5% | -6.6% | 0.794µM* | 5.01µM* | 6.7* | 4.78* | PGK validate=1.63µM*;GALK confirm=2.37µM*;Redox cycling=1.33µM*;HEK293 viability=7.91µM*
CCN(CC)c1ccc(/C=C/c2ccnc3ccccc23)cc1 | 21.0% | -8.2% | / | / | / | / | /
C/C(=N/NC(=O)CSc1nc2ccccc2n1C)c1ccco1 | -11.9% | -5.1% | 4.3% | -1.7% | 14.4% | / | /
C/C=C/C=C\C(=O)Nc1cccc(C2=NOC3(C2)C[C@H](C(N)=O)N(C(=O)/C=C/C)C3)c1 (stereo partly drawn) | ? | ? | 2.4% | 22.4µM* | ? | 33.6* | 37.9*
COc1ccc(Cc2nc3ccccc3n2CC(=O)N/N=C/c2ccc(C)cc2O)cc1OC | 20µM* | ? | 0.0% | ? | 7.94µM* | 9.47* | 67.5* | Pol kappa inh-2=29.9*
O=C(/C=C/c1ccco1)N(c1ccccn1)c1ccccn1 | ? | 31.6µM* | / | 8.91µM* | 3.55µM* | 16.8* | 23.9*
COc1cc(/C=C2/C(=O)N(c3ccc(C)c(C)c3)N=C2C)cc([N+](=O)[O-])c1O | -11.8% | 13.3% | / | -14.5% | 6.4% | / | /
CC(=O)c1cccc(OCC(=O)N(C)CC(=O)NCc2ccco2)c1 | 7.94µM* | 35.5µM* | 7.08µM* | 3.16µM* | / | 15* | 5.36* | PGK validate=3.26µM*;Pol kappa inh-2=18.9*
O=C(O)c1cccc2cccc(-c3c4ccc(=O)c(O)c-4oc4c(O)c(O)ccc34)c12 | 0.708µM* | 1.12µM* | / | -98.1% | / | 0.67* | 0.953* | PGK validate=0.326µM*
CN(C)c1ccc(/C=C/c2cc[n+](C)c3ccc4ccccc4c23)cc1 | -8.2% | -33.8% | / | / | / | / | /
CCCCn1c(N)c(N(CCC(C)C)C(=O)c2cc(Cl)nc3ccccc23)c(=O)[nH]c1=O | 8.8% | -8.0% | -10.5% | 1.0% | / | / | /
COc1ccc(NC(=O)c2cc(-c3ccco3)nc3ccccc23)cc1 | ? | -16.0% | / | -13.0% | / | / | /
COC(=O)c1ccc(COc2ccc(/C=N/Nc3cccc(C(=O)O)c3)cc2)cc1 | 31.6µM* | ? | 39.8µM* | 17.8µM* | -30.5% | 59.7* | 26.9*
O=C(CNC(=O)c1ccccc1)N[C@@H](C(=O)Nc1cc(C(F)(F)F)ccc1Cl)c1ccccc1 | / | / | -2.0% | / | / | / | /
COc1cc(/C=C(\C#N)c2nc3ccc(C)cc3[nH]2)ccc1OCc1ccc(C)cc1 | ? | ? | 4.0%[12.3 µM] | ? | ? | / | / | Pol kappa inh-2=?
N#C/C(=C/c1ccccc1OCc1ccc(F)cc1)c1ccc(C(=O)O)cc1 | 4.9% | -1.3% | / | -4.9% | -20.4% | / | /
COc1ccc(NC(=O)CN2C(=O)NC3(CCCC3)C2=O)cc1OC | ? | -17.2% | 4.3% | -6.5% | 59.1% | / | ?
COc1ccc(/C=C2\SC(=O)N(CCNC(=O)C3=COCCO3)C2=O)cc1 | 6.5% | 1.8% | / | -13.6% | / | / | /
COc1cc2c(C#N)c(N3CCCC3)nc(N)c2c(N)n1 | 8.91µM*! | ? | / | 22.4µM* | ? | 37.7* | 23.9*
Cc1cnc(C(=O)OCC(=O)c2ccc(C)s2)cn1 | 1.0% | -2.3% | -3.9% | 1.2% | / | / | /
COC(=O)c1ccc(NC(=O)c2ccc(NC(=O)c3ccco3)cc2)cc1 | ? | -10.2% | 2.4% | ? | -0.5% | ? | /
O=C(/C=C/c1ccc(O)c(O)c1)NC(=O)c1ccccc1O | ? | 31.6µM* | -5.0% | 7.94µM* | 10µM* | ? | 60.1*
O=C(Nc1ccc(F)cc1)Nc1nnc(-c2ccncc2)s1 | ? | -27.8% | -1.9% | -14.9% | 76.1% | / | /
Cn1c2ccccc2c(=O)c2cc(C#Cc3ccccn3)ccc21 | -0.6% | -8.8% | / | -4.0% | -3.1% | / | /
SMILES | Pol iota inh | Pol kappa inh-1 | TDP1 inh | Pol eta inh-1 | Pol beta inh | POLI cherry-pick | Pol eta inh-2 | others
COc1ccc2c(C)nc(Nc3nc(C)c(C)c(=O)[nH]3)nc2c1 | 8.3% | 10.8% | 5.1% | ? | 200.4% | 53.2* | 75.7*
O=C1C(=O)c2ccc(-c3ccccc3)cc2-c2ccccc21 | 2.3% | -5.0% | 1.6%[56.1 µM] | 5.62µM* | 13.4% | ? | 30.1* | GALK confirm=5.95µM*;Redox cycling=2.98µM*;HEK293 viability=7.91µM*
O=C(O)c1cc(O)c2c(c1)C(=O)c1cc(O)cc(O)c1C2=O | ? | 22.4µM* | / | 8.91µM* | 7.94µM* | 21.2* | 6.01*
Cc1cccc(OC2=NS(=O)(=O)c3ccccc32)c1 | / | / | 2.1% | / | / | / | /
CN(C)c1ccc(/C=C2\CCCc3c2nc2ccccc2c3C(=O)O)cc1 | 115.5% | -18.1% | / | 6.0% | -9.3% | / | /
COc1ccc(/C=N/Nc2cc(C)nc3ccc(OC)cc23)c(OC)c1 | ? | ? | 6.0% | ? | 31.6µM* | 37.7* | 47.8*
O=C(O)C1=CCC=CC1C(=O)O (stereo not drawn) | / | / | / | 5.01µM* | / | 21.2* | 15.1* | PGK validate=3.26µM*
CCN(C(=O)C(C)N1C(=O)/C(=C/c2cccs2)SC1=S)C1CCS(=O)(=O)C1 (stereo not drawn) | 5.8% | -6.7% | 8.2% | -17.7% | 18.4% | / | /
N#Cc1c(N2CCCC2)nc(N)c2c(N)nc(N3CCCC3)cc12 | 2.51µM* | -15.8% | 10.3% | 2.82µM* | ? | 37.7* | 60.1* | GALK confirm=2.11µM*;Redox cycling=1.88µM*;HEK293 viability=-1.5%
Cc1cc(=O)[nH]c(N/N=C/c2c(O)n(-c3ccccc3)c(=O)c3ccccc23)n1 | 0.5% | -25.3% | 11.3% | 22.4µM* | 44.7µM* | 75.2* | 60.1*
